Our source for the growth values is PubChem BioAssay (NCI).

Holding throughout (assay): NCI-60 one-dose screen, 48 h (100 = growth as untreated, 0 = no growth, -100 = all killed)
What all share (settings): 10 µM unless noted

The test system of assay [1] is DU-145 prostate.
Assay [2] has as its system K-562 leukemia.
Assay [3] concerns MALME-3M melanoma.
The test system of assay [4] is MDA-MB-231 breast.
In assay [5] the test system is RXF 393 renal.
The test system of assay [6] is SF-268 CNS.
The subject of assay [7] is SF-295 CNS.
Assay [8] relates to SF-539 CNS.
Assay [9] concerns UACC-257 melanoma.
For assay [10], the system named is M14 melanoma.
For assay [11], the system named is HCT-15 colon.
Assay [12] deals with HT29 colon.
Assay [13] relates to SNB-75 CNS.
Assay [14] relates to SNB-19 CNS.
For assay [15], the system named is U251 CNS.
Assay [16] concerns PC-3 prostate.
Assay [17] deals with SK-MEL-5 melanoma.
Assay [18] deals with UACC-62 melanoma.
Assay [19] relates to LOX IMVI melanoma.
In assay [20] the test system is SK-MEL-28 melanoma.

Structures are written as SMILES. This is part of a sample that, as a whole, favours compounds with a hit. Of some 83,000 tested, about 20% had one in any assay.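 Growth was measured after 48 h exposure to one concentration of compound in 96-well plates. Values under 10 count as active.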 A number with no mark means an inactive call. The source made the active and inactive calls.

Consider `COC1=C(C)C(=O)N2[C@@H]1[C@H](c1ccccc1)OC21C=CC(=O)C=C1`, for which the growth in assay [1] was 4.7% (active); in assay [2], 6.14% (active); in assay [3], -12.3% (active); in assay [4] it was 11.9%; in assay [5], -69.2% (active); in [6] it was 1.71% (active). Further, the growth in [7] was 90.3%; in [8] it was -69% (active); in assay [9], -12.8% (active); in assay [10], -43.8% (active); in assay [11], -27.3% (active); in assay [12], -12.6% (active). The growth was 52.7% in assay [13]; 64.9% in [14]; 26.2% in assay [15]; -5.32% (active) in [16]; 33% in assay [17]; -55.2% (active) in assay [18]. Besides, the growth is -61.6% (active) in [19] and -14.4% (active) in [20].
Consider `COc1cccc(C(=O)NNc2nc(Cl)nc(Cl)n2)c1`, for which the growth in assay [1] was 105%; in assay [2], 96.7%; in [3], 100%; in assay [4], 104%; in assay [5] it was 109%; in assay [6], 103%. Also, the growth was 101% in assay [7]; 100% in assay [8]; 102% in [9]; 102% in assay [10]; 98.2% in [11]; 98.8% in assay [12]. In addition, the growth in [13] was 87.4%; in assay [14], 93%; in [15], 99.2%; in assay [16] it was 97.4%; in assay [17] it was 96.1%; in [18], 101%. In addition, the growth in [19] is 97%; in assay [20] it was 105%.
With `Fc1ccc2[nH]cc(-c3nc(-c4c[nH]c5ccncc45)cs3)c2c1`, the growth is -0.992% (active) in assay [1]; -41.7% (active) in [2]; -85.3% (active) in [3]; -59.8% (active) in [4]; -84.6% (active) in [5]; -31.5% (active) in assay [6]. Besides, the growth was -74.1% (active) in assay [7]; -92.6% (active) in assay [8]; -67.8% (active) in [9]; -66.4% (active) in assay [10]; -50% (active) in assay [11]; -62.9% (active) in [12]. Moreover, the growth was -31.6% (active) in assay [13]; -48.4% (active) in assay [14]; -81.8% (active) in assay [15]; 7.43% (active) in assay [16]; -94.6% (active) in assay [17]; -75.3% (active) in assay [18]. Also, the growth was -92.3% (active) in assay [19] and -92.1% (active) in assay [20].
For the molecule `CNC1=C([N+](=O)[O-])C(c2ccc(OC)cc2)C(C#N)=C(c2cccs2)O1` (stereo not given), the growth was 113% in assay [1]; 105% in [2]; 98.6% in [3]; 99.5% in assay [4]; 121% in assay [5]; 101% in assay [6]. Also, the growth in [7] was 101%; in assay [8], 100%; in assay [9], 106%; in [10], 103%; in assay [11], 108%; in assay [12], 118%. The growth was 95.5% in [13]; 105% in assay [14]; 101% in assay [15]; 101% in assay [16]; 100% in [17]; 101% in [18]. For the same molecule, the growth in [19] was 95.3%; in assay [20] it was 122%.
With `O=C(Nc1ccc(Br)cc1)C1=NCCCCN1`, the growth in [1] is 85.1%; in [2] it was 50.8%; in assay [3], 104%; in [4], 92.1%; in [5] it was 110%; in [6], 79.6%. Further, the growth in [7] is 98.2%; in [8], 90.9%; in assay [9], 100%; in assay [10], 81.6%; in assay [11], 62.2%; in assay [12], 86%. In addition, the growth in [13] is 88.6%; in assay [14], 97.3%; in assay [15] it was 91.6%; in assay [16], 74.4%; in assay [17], 93.3%; in [18], 58.8%. In addition, the growth is 35.5% in assay [19] and 114% in [20].
On to `CCN1C(=O)N(CC)C2C1NC(=S)N2/N=C/c1ccc(OC)cc1` (stereo not given), for which the growth in [1] was 78.5%; in assay [2], 20.1%; in assay [3], 54.4%; in assay [4], 69.5%; in assay [5] it was 59.8%; in assay [6], 71.8%. For the same molecule, the growth in [7] is 42.1%; in assay [8], 55.2%; in assay [9], 61%; in assay [10], 29.9%; in assay [11], 33.2%; in [12] it was 8.46% (active). Moreover, the growth in assay [13] was 15.1%; in [14], 52.8%; in assay [15], 40.3%; in assay [16], 55.9%; in [17] it was 43.3%; in assay [18], 38.5%. For the same molecule, the results for the growth in assay [19] and in [20] were 49.2% and 71%, respectively.
Consider `CSC1=Nc2c(c(C)c(-c3ccccc3)n2CCCC(=O)O)C2=NC(=O)C[C@H](C)N12`, for which the growth was 115% in assay [1]; 101% in assay [2]; 102% in assay [3]; 138% in assay [4]; 106% in [5]; 110% in assay [6]. Further, the growth in assay [7] is 106%; in assay [8] it was 85.5%; in assay [9], 108%; in assay [10], 102%; in assay [11] it was 127%; in assay [12], 94.1%. Besides, the growth in assay [13] was 79.7%; in assay [14] it was 101%; in assay [15] it was 103%; in [16] it was 97.6%; in assay [17], 92.4%; in assay [18] it was 107%. Also, the growth was 94.9% in [19] and 105% in assay [20].
In the case of `COc1cc(-c2nc3cc(Cl)c(Cl)cc3[nH]2)ccc1OCC(=O)N=Nc1c(O)[nH]c2ccc(Cl)cc12`, the growth is 6.51% (active) in assay [1]; -11.7% (active) in assay [2]; -16.4% (active) in [3]; -43.8% (active) in assay [4]; -6.73% (active) in [5]; -24.5% (active) in assay [6]. Moreover, the growth in assay [7] was -18% (active); in assay [8], -36% (active); in assay [9], 7.43% (active); in assay [10] it was -35.8% (active); in [11] it was 58.4%; in [12] it was 9.24% (active). In addition, the growth in assay [13] is 6.76% (active); in assay [14], 9.74% (active); in [15], -89.4% (active); in assay [16], 0.522% (active); in assay [17] it was -62.9% (active); in assay [18] it was -11.7% (active). The growth is -83.5% (active) in assay [19] and -2.83% (active) in [20].
